PubChem BioAssay AID504332 (National Center for Advancing Translational Sciences (NCATS), 2011)
Screen size: about 350,000 compounds; about 31,000 (8.9%) were called active. About 15% were inconclusive and are not listed. Only a selection was taken, and actives are over-represented in it overall. Values without a mark were called inactive. The call rests on the fitted dose curve; in most records, active means well fitted inhibition curve with a large enough effect; inconclusive means small, poorly fitted or top-dose-only effect; inactive means no such curve, though single readings can be large or run the other way.

The compounds below were run against Histone-lysine N-methyltransferase EHMT2 (Homo sapiens) (UniProt Q96KQ7) (assay: qHTS Assay for Inhibitors of Histone Lysine Methyltransferase G9a). Settings: G9a H3K9 monomethylation, AlphaScreen, 2 h; series mostly up to 59 µM; activity, negative = inhibition: at the top concentration.
How it was run: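 AlphaScreen read-out: biotin-H3K9 peptide (500 nM) methylation by 20 nM enzyme with 20 uM SAM, 2 h at room temperature after 15 min compound preincubation; anti-monomethyl H3K9 antibody plus donor/acceptor beads, 10 min dark.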
Further: nearly all actives have a fitted effect of over 75% in size.
On the % scale 0 is the no-effect control and ±100 the full control effect; potency means the concentration at half of the fitted maximal effect.

Chain of Histone-lysine N-methyltransferase EHMT2 (Homo sapiens) (Q96KQ7 913-1193 limits assumed): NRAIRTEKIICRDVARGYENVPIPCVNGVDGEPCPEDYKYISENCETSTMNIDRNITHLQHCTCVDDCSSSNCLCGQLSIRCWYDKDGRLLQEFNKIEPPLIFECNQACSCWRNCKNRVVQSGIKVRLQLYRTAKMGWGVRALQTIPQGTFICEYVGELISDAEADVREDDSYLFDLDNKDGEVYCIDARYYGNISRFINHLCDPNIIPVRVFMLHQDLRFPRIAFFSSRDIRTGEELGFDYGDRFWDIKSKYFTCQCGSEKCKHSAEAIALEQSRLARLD

Row | Structure (SMILES) | Potency | activity, negative = inhibition
1 | O=C(CCC(=O)c1cccs1)NC1CCCCCC1 |  | -16.9% [at 102 µM]
2 | CCOc1cccc(=O)c2c(C)n(CC3CCCO3)c(C)c12 (centres undefined) | 70.8 µM (active) | 
3 | CCN1CCC2(CC1)N=C(c1ccc(F)cc1)C(=S)N2C(=O)c1ccc(C)cc1 | 10 µM (active) | 
4 | COc1ccc(C2=NC3(CCCCC3)N(CC(=O)Nc3ccc(C(C)C)cc3)C2=O)cc1 |  | 1.04%
5 | CC(=O)N1Cc2ccccc2CC1C(=O)O (centres undefined) | 17.8 µM (active) | 
6 | CCOC(=O)N1CCN(C(=O)C2CCN(Cc3ccc(OC)cc3OC)CC2)CC1 | 7.94 µM (active) | 
7 | O=C(CSc1nc2[nH]ncc2c(=O)n1-c1ccccc1)N1CCCc2ccccc21 | 8.91 µM (active) | 
8 | O=C(CCc1ccccc1)NNc1ccc(F)cc1 | 31.6 µM (active) | 
9 | CC12CCC(=O)N1C(C(=O)NCCN1C(=O)S/C(=C\c3ccccc3F)C1=O)CS2 (centres undefined) |  | -5.94% [at 12.7 µM]
10 | CC(C)c1ccc(/C=C/C(=O)NCCCN2CCOCC2)cc1 |  | 13.3%
11 | Cc1ccc(S(=O)(=O)N2CCN(CC(=O)N/N=C/c3ccc(Br)s3)CC2)cc1 |  | 1.4% [at 102 µM]
12 | CCc1ccc2ncc3c(-c4ccc(C)cc4)nn(CC(=O)NCc4ccccc4)c3c2c1 |  | -1.45%
13 | Cc1ccccc1Cn1nc(C)c(NC(=O)c2cc(-c3ccc(F)cc3)on2)c1C |  | 6.83%
14 | O=C(CSc1cccc[n+]1[O-])c1ccc(Cl)cc1 | 4.47 µM (active) | 
15 | COc1ccccc1C(=O)OCc1cc(=O)n2nc(-c3cccs3)sc2n1 |  | 7.4%
16 | CSc1ncc(Cl)c(C(=O)Nc2ccc(S(=O)(=O)N3CCCC(C)C3)cc2)n1 (centres undefined) |  | -29.4%
17 | CCCCN(CCCC)CCCNC(=O)CN1C(=O)COc2ccc(S(=O)(=O)N3CCC(C)CC3)cc21 |  | 56.2% [at 102 µM]
18 | CCCN(CCC)C(=O)C1CCCN(c2ncnc3c2nc2n3CCCCC2)C1 (centres undefined) |  | 4.45%
19 | O=c1n(Cc2cccc(C(F)(F)F)c2)c2ccccc2c2nc(-c3ccccc3)nn12 |  | 6.25%
20 | O=C(c1ccc(Cl)cc1)n1nc(-c2cccnc2)nc1NCc1ccc(F)cc1 |  | 8.04%
21 | COc1ccccc1C(=O)NC(=S)Nc1ccccc1N1CCCCC1 |  | 5.98% [at 102 µM]
22 | COc1ccc(Nc2ccc([N+](=O)[O-])cn2)cn1 |  | 1.56% [at 102 µM]
23 | O=C(Nc1ccc(C(=O)OCc2cc(=O)n3nc(C4CC4)sc3n2)cc1)c1ccc(F)cc1 |  | 7.88% [at 12.7 µM]
24 | COc1ccc(S(=O)(=O)n2nc(C)c(S(=O)(=O)N3CCOCC3)c2C)cc1 | 79.4 µM (active) | 
25 | CCOC(=O)Cn1c(=O)n(C2CCCCC2)c2nc(-c3cccc(OC)c3)nc(C(N)=O)c21 |  | 9.68%

Row | Structure (SMILES) | Potency | activity, negative = inhibition
26 | COc1ccc(/C=N/NC(=O)c2ccc(Cl)cc2)cc1COC(C)=O |  | -4.32%
27 | COc1ccccc1Nc1nc(N)nc(N)c1S(=O)(=O)c1ccccc1 |  | 27.8%
28 | COc1ccc(NS(=O)(=O)c2cccc(C(=O)NCCc3ccc(S(N)(=O)=O)cc3)c2)cc1 |  | 9.68% [at 12.7 µM]
29 | O=C(Nc1nnc(C2CC2)s1)c1cc(Cl)sc1Cl |  | -5.4% [at 102 µM]
30 | Cc1ccc(-c2noc(CSc3nnc(-c4ccc(Cl)cc4)n3C)n2)cc1 |  | 1.74%
31 | O=C(O)c1n[nH]nc1-c1ccccc1 | 3.55 µM (active) | 
32 | COc1ccc(N2C(=O)c3cccc4cccc(c34)C2=O)nn1 |  | -3.86% [at 12.7 µM]
33 | CC(=O)c1ccc2c(ccc3ccccc32)c1 |  | -4.88%
34 | CCOc1ccccc1CNC(=O)c1cnc2c(-c3ccc(OCC)c(OCC)c3)c(C)nn2c1C |  | -3.36%
35 | COc1ccccc1NC(=O)C(=O)c1cc(C)n(-c2ccccc2F)c1C |  | -41.8%
36 | CCCCN(CC)C(=O)c1c[nH]c2ccc(S(=O)(=O)Nc3cccc(OC)c3)cc2c1=O |  | -23.6%
37 | C=CCNC(=O)COc1coc(CN2CCN(Cc3ccccc3)CC2)cc1=O |  | 18.3% [at 0.501 µM]
38 | Cc1ccc(C(=O)N/C(=C\c2ccc(F)cc2)C(=O)NCCN2CCOCC2)cc1 |  | -3.65% [at 102 µM]
39 | NS(=O)(=O)c1ccc(CNC(=O)c2cccc(S(=O)(=O)N3CCc4ccccc43)c2)cc1 |  | 15.2% [at 2.33 µM]
40 | COc1ccc(-c2c(C)c3ccc(O)c(CN4CCN(C)CC4)c3oc2=O)cc1OC |  | 6.72%
41 | Cc1ccc(N2CC(C(=O)N3CCC4(CC3)CC(=O)c3ccccc3O4)CC2=O)cc1C (centres undefined) |  | 6.18% [at 0.501 µM]
42 | Cc1cc(OCC(=O)NCC2(N(C)C)CCCCC2)cc(C)c1Cl |  | -5.48%
43 | CCOC(=O)c1cccc(NC(=O)c2cc(S(=O)(=O)N3CCCC(C)C3)cn2C)c1 (centres undefined) |  | -1.91%
44 | O=C(NCc1ccc2c(c1)CCN2C(=O)c1ccccc1)Nc1cc(F)ccc1F |  | -15.2%
45 | CCOc1ccc(NC(=O)Cn2c(C)ccc(C#N)c2=O)cc1 |  | 5.45%
46 | O=C1CN(C(=O)Nc2ccccc2C(F)(F)F)C(c2ccccc2)c2c(sc3c2CCCC3)N1 (centres undefined) |  | -25.3%
47 | CCCCOc1ccc(CNC(=O)c2ccc3c(c2)N(C)C(=O)C2CCCCN32)cc1 (centres undefined) |  | 0.427%
48 | Cc1cccc(NC(=O)Cn2cc(S(=O)(=O)Cc3ccccc3Cl)c3ccccc32)c1 |  | 0.568%
49 | Cc1ccc(CCNC(=O)c2ccc3c(c2)N(Cc2cc(C)ccc2C)C(=O)c2ccccc2S3=O)cc1 (centres undefined) |  | -23.3%
